# In the supplement of paper PMC6411743:
# ± gives the standard deviation of the averaged measurements. The full data set covers some 5,400 targets. This sample favours those with the largest changes.
# Target: T1, PINX1 (UniProt Q96BK5)
# T1 sequence (whole entry): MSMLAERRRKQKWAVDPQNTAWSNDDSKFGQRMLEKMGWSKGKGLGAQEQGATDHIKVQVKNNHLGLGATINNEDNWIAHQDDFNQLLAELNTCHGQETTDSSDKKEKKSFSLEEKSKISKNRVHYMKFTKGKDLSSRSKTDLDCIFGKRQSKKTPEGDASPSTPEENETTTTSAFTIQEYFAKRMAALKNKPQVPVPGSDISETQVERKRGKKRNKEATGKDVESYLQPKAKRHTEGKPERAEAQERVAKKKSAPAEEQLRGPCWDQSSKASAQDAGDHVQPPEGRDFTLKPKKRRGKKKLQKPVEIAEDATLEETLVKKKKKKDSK
# Assay: NP40-soluble protein abundance relative to vehicle (solubility fold change) (ratio); higher = more soluble protein in presence of GTP
# Procedure: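 Solubility proteome profiling in Jurkat crude lysate. Lysate was treated with Mg-GTP (0.1-10 mM) for 10 min at room temperature and 3 min at 37 °C, then solubilised with 0.8% NP40 and benzonase, followed by ultracentrifugation. Proteins were quantified by TMT10 LC-MS/MS; the value is the NP40-soluble abundance relative to the NP40-processed vehicle, from 3 independent experiments.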
structure (smiles),measurement,setting,value
Nc1nc2c(ncn2[C@@H]2O[C@H](COP(=O)(O)OP(=O)(O)OP(=O)(O)O)[C@@H](O)[C@H]2O)c(=O)[nH]1 [guanosine triphosphate],NP40-soluble protein abundance,concentration: 0.1mM,1.22 ± 0.065
same,NP40-soluble protein abundance,concentration: 0.5mM,1.28 ± 0.074
same,NP40-soluble protein abundance,concentration: 1mM,1.45 ± 0.033
same,NP40-soluble protein abundance,concentration: 2mM,1.64 ± 0.093
same,NP40-soluble protein abundance,concentration: 4mM,1.96 ± 0.15
same,NP40-soluble protein abundance,concentration: 6mM,2.01 ± 0.21
same,NP40-soluble protein abundance,concentration: 8mM,2.36 ± 0.13
same,NP40-soluble protein abundance,concentration: 10mM,2.62 ± 0.26
